Drawing on PubChem BioAssay, this text covers composite z-score and z-score for 17 compounds.

Calls of active or inactive are those of the source. Unless noted, no rule for the calls is given here.

In assay [1] the test system is XIP peptide (Xip251-270) binding. The experiment in a line: XIP fragment 251-270 binding compounds – biochemical, small-molecule microarray, fluorescence 635/667 nm, 0.1 µg/mL protein, primary screen (AID 1182). The following applies: fluorescent protein binding, 635 nm, higher = more signal, called active from +8 up or from −8 down.
For a further assay, the system named is XIP peptide (Xip251-270). Briefly: compounds binding XIP fragment 251-270 – biochemical, small-molecule microarray, fluorescence 635/667 nm, 0.5 µg/mL protein, primary screen (AID 1183). Conditions: fluorescence 635 nm, higher = more signal.
Assay [2] can be described thus: blood-stage malaria parasite viability loss – strain 3D7, DAPI fluorescence, 100 nL, primary screen (AID 1184).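 Also: parasites grown inside human red blood cells in medium with human serum.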 The following applies: P. falciparum 3D7 growth, 3 d, higher = more signal.
Assay [3] concerns the target Homeobox protein Hox-A13 (Mus musculus) (UniProt Q62424). Briefly: disruptors of Hoxa13 oligonucleotide interaction – biochemical, fluorescence polarization, labeled oligonucleotide, primary screen (AID 1185). The following applies: Hoxa13:DNA binding, 15 min, higher = more signal, called active from +8 up or from −8 down. A general note: Polarisation of emitted light reports the rotation of a fluorescent probe.

Assay [4] can be described thus: blockers of DNA damage checkpoint Chk1 activation – imaging, HeLa, hydroxyurea, phospho-Chk1 antibody, percent positive cells, primary screen (AID 1186). The following applies: hydroxyurea-induced phospho-Chk1 immunofluorescence imaging, higher = more signal.
A short description of assay [5]: blockers of DNA damage checkpoint Chk1 activation – imaging, HeLa, hydroxyurea, phospho-Chk1 nuclear intensity, primary screen (AID 1187). The following applies: hydroxyurea-induced phospho-Chk1 immunofluorescence imaging, higher = more signal.

Chain of Homeobox protein Hox-A13 (Mus musculus) (Q62424 whole entry, looked up): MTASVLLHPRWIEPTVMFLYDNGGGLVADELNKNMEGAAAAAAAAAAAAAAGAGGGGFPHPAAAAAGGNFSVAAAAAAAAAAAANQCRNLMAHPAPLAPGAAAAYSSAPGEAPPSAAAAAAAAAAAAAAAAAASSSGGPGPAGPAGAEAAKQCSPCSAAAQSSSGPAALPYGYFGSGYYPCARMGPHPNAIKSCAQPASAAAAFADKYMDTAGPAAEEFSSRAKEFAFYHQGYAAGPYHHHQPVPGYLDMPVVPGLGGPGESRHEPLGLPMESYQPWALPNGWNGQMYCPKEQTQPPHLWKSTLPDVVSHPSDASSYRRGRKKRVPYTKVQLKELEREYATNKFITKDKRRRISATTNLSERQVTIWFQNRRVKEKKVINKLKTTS

`C=C(COC)C(=O)CC[C@@H](OC(=O)c1cccnc1)c1ccc(OCCO)cc1`: the composite z-score was -0.344 (inactive) in assay [1] and 0.481 in the assay on XIP peptide (Xip251-270). The z-score in assay [2] is 0.415; in assay [3], -4.4 (inactive); in assay [4] it was -0.0647 (inactive); in assay [5], -0.573 (inactive).
In the case of `[N-]=[N+]=NCc1ccccc1C[C@@]1(C(=O)N2CCOCC2)N=C(c2ccc(OCCCO)cc2)O[C@@H]1c1ccccc1`, the results for the composite z-score (in assay [1]; in the assay on XIP peptide (Xip251-270)) were 0.761 (inactive) and 0.74, respectively. In addition, the z-score in assay [2] is -2.73; in assay [3], -4.1 (inactive); in assay [4], 0.123 (inactive); in assay [5], 0.608 (inactive).
With `COc1cc(OC)c(C(O)C2C=CC3C(=O)N(c4ccccc4)C(=O)C3N2Nc2ccccc2)cc1Br` (configuration not stated), the figures for the composite z-score (in assay [1]; with XIP peptide (Xip251-270)) were 1.02 (inactive) and 0.577, respectively. Also, the z-score was 0.0461 in assay [2], -3.38 (inactive) in assay [3], -0.754 (inactive) in assay [4] and -0.747 (inactive) in assay [5].
As to `O=C(N1CCCCC1)[C@@]1(CCS(=O)(=O)c2ccccc2)COC(c2ccc(OCCCO)cc2)=N1`, the values for the composite z-score (in assay [1]; in the assay on XIP peptide (Xip251-270)) were 1.16 (inactive) and 0.809, respectively. For the same compound, the z-score in assay [2] was -2; in assay [3], -5.2 (inactive); in assay [4], -0.0331 (inactive); in assay [5] it was -0.187 (inactive).
Turning to `COCCOC(=O)N1C(=O)[C@@]2(c3cc(C#CC4=CCCCC4)ccc31)[C@H](c1ccccc1OCCO)N1[C@H](c3ccccc3)[C@H](c3ccccc3)OC(=O)[C@H]1[C@@H]2C(=O)N1CCCCCCC1`, the composite z-score was 0.549 (inactive) in assay [1] and 0.688 in the assay on XIP peptide (Xip251-270). Also, the z-score in assay [2] was -2.05; in assay [3], 4.13 (inactive); in assay [4] it was 0.234 (inactive); in assay [5] it was 0.347 (inactive).
In the case of `CN(C)CCCNC(=O)[C@@H]1c2ccccc2C(=O)N(Cc2ccccc2Cl)[C@H]1c1ccc(CO)cc1`, the composite z-score was 0.596 (inactive) in assay [1] and 0.285 with XIP peptide (Xip251-270). For the same compound, the z-score in assay [2] was -0.424; in assay [3] it was -2.58 (inactive); in assay [4], 0.0357 (inactive); in assay [5], 0.0322 (inactive).
As for `COc1cc(OC)c(C(O)C2C=CC3C(=O)N(C)C(=O)C3N2NC(=O)OC(C)(C)C)cc1Br` (configuration not stated), the values for the composite z-score (in assay [1]; in the assay with XIP peptide (Xip251-270)) were -0.121 (inactive) and 0.759, respectively. Further, the z-score in assay [2] was -0.107; in assay [3], -2.6 (inactive); in assay [4], 0.111 (inactive); in assay [5] it was -0.0533 (inactive).
Regarding `COc1ccc(C(O)C2C=CC3C(=O)N(c4ccccc4)C(=O)C3N2Nc2ccc([N+](=O)[O-])cc2)cc1` (configuration not stated), the composite z-score in assay [1] is 0.584 (inactive); in the assay with XIP peptide (Xip251-270), 0.797. The z-score in assay [2] is -0.906; in assay [3], -3.98 (inactive); in assay [4], 0.895 (inactive); in assay [5], -0.355 (inactive).
Take `CCCCCCc1nc(-c2cc(C)c(OC)c(C)c2)c(C)c2c1[Si](C(C)C)(C(C)C)OC2`: the results for the composite z-score (in assay [1]; in the assay with XIP peptide (Xip251-270)) were -0.31 (inactive) and -0.306, respectively. The z-score was -2.23 in assay [2], -0.241 (inactive) in assay [3], 0.0933 (inactive) in assay [4] and 0.149 (inactive) in assay [5].
As to `O=C1O[C@H](c2ccccc2)[C@H](c2ccccc2)N2[C@H]1[C@@H](C(=O)N1CCN(c3ncccn3)CC1)[C@]1(C(=O)Nc3ccc(C#CC4(O)CCCCCC4)cc31)[C@H]2c1ccc(OCCO)cc1`, the composite z-score in assay [1] was 2.51 (inactive); in the assay with XIP peptide (Xip251-270) it was 0.781. Moreover, the z-score in assay [2] was -2.13; in assay [3], 0.271 (inactive); in assay [4], 0.354 (inactive); in assay [5] it was 0.527 (inactive).
For the compound `CCOC(=O)C[C@H]1[C@H](OC(=O)c2cc3ccccc3oc2=O)[C@@H](NC(=O)c2ccc(-c3ccccc3)cc2)c2cc(OCCCO)ccc2N1C(=O)c1ccc2ccccc2n1`, the values for the composite z-score (in assay [1]; in the assay with XIP peptide (Xip251-270)) were 0.155 (inactive) and 0.339, respectively. Also, the z-score in assay [2] is -0.949; in assay [3], -2.27 (inactive); in assay [4] it was -0.359 (inactive); in assay [5], -0.583 (inactive).
On to `CCOC(=O)C[C@H]1[C@H](OC(=O)Cc2ccc3c(c2)OCO3)[C@@H](NC(=O)CC(C)C)c2cc(OCCCO)ccc2N1C(=O)Cc1ccc(OC)cc1`, for which the composite z-score in assay [1] was -0.107 (inactive); in the assay on XIP peptide (Xip251-270), -0.311. Further, the z-score in assay [2] was 0.0373; in assay [3] it was -3.35 (inactive); in assay [4], -0.839 (inactive); in assay [5], -0.401 (inactive).
As to `COC(=O)[C@@]1(Cc2ccccc2)[C@H]2c3cc(C(=O)N(C)C)n(Cc4c(CO)[nH]cc(C)c4=O)c3C[C@H]2CN1C(=O)c1ccccc1`, the composite z-score is 0.278 (inactive) in assay [1] and 0.3 with XIP peptide (Xip251-270). Besides, the z-score in assay [2] is -1.16; in assay [3], -5.3 (inactive); in assay [4], -0.0454 (inactive); in assay [5], 0.0707 (inactive).
Regarding `COc1ccc([Si](C)(C)[C@@H]2[C@@H](CC(=O)N3Cc4ccccc4C[C@H]3CO)O[C@]3(C(=O)N(C)c4ccccc43)[C@H]2C)cc1`, the composite z-score was 0.176 (inactive) in assay [1] and 0.773 in the assay with XIP peptide (Xip251-270). For the same compound, the z-score was -2.74 in assay [2], -6.03 (inactive) in assay [3], -1.6 (inactive) in assay [4] and -0.901 (inactive) in assay [5].
Take `CCCCCCCCCCC(O)C1C=CC2C(=O)N(C)C(=O)C2N1Nc1ccc([N+](=O)[O-])cc1[N+](=O)[O-]` (configuration not stated): the composite z-score is -0.0993 (inactive) in assay [1] and 0.464 in the assay with XIP peptide (Xip251-270). Also, the z-score in assay [2] is 0.625; in assay [3] it was -3.99 (inactive); in assay [4], 0.496 (inactive); in assay [5], -0.12 (inactive).
On to `O=C1OCCC/C=C\[C@H]2OC34C=CCN(CCN5CCOCC5)C(=O)[C@H]3N(CCCCCCO)C(=O)[C@@H]4C12` (some centres not stated), for which the composite z-score in assay [1] is 3.43 (inactive); with XIP peptide (Xip251-270), 0.299. In addition, the z-score is -0.282 in assay [2], -6.22 (inactive) in assay [3], -0.039 (inactive) in assay [4] and 0.587 (inactive) in assay [5].
As for `CC(C)C(CO)N1C(=O)[C@@H]2C3C(=O)OCCC/C=C\[C@H]3OC23C=CCN(C(C)(C)C)C(=O)[C@@H]13` (some centres not stated), the results for the composite z-score (in assay [1]; in the assay with XIP peptide (Xip251-270)) were -0.68 (inactive) and -0.201, respectively. Besides, the z-score was 1.16 in assay [2], -5.07 (inactive) in assay [3], 0.0464 (inactive) in assay [4] and -0.0642 (inactive) in assay [5].
